Values joined by “and” are separate entries in the source; they are usually repeats but may differ in a detail not shown here. Equal entries are not always repeated. The campaign covered roughly 5,500 compounds. About 2,000 (36%) were called active. About 18% were inconclusive and are not listed. Cut-off read from the data, not from the text of the source: active = normalized growth mostly below about 0.91 (no sharp cut-off); inconclusive = no clear call, values can overlap the other calls; inactive = mostly above about 0.92. The list shows a part of the results.
Experiment: chemical genetic growth profiling, strain panel (AID 1159580);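 note: tested at 20 µM; growth read once vehicle control cultures reached saturation at 30 °C; 1 = growth at the plate median or of vehicle wells; lower values mean less growth of the strain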
Conditions: S. cerevisiae deletion strains, growth OD

Measured: normalized growth

C=C1C[C@]23C[C@@]1(O)CC[C@H]2[C@@]12C=C[C@H](O)[C@@](C)(C(=O)O1)[C@H]2[C@@H]3C(=O)O
inactive: locus YAL013W, strain DEP1, stronger effect = lower value 0.998 | locus YAL021C, strain ccr4, stronger effect = lower value 0.976 | locus YAL026C, strain drs2, stronger effect = lower value 1.04 | locus YAL030W, strain snc1, stronger effect = lower value 1.03 | locus YBL061C, strain skt5, stronger effect = lower value 1.02 | locus YBR009C, strain hhf1, stronger effect = lower value 1.02 | locus YBR021W, strain FUR4, stronger effect = lower value 1.01 | locus YBR023C, strain chs3, stronger effect = lower value 1.02 | locus YBR171W, strain sec66, stronger effect = lower value 1.03 | locus YBR229C, strain ROT2, stronger effect = lower value 0.956 | locus YBR231C, strain swc5, stronger effect = lower value 1.03 | locus YBR279W, strain paf1, stronger effect = lower value 1.02 | locus YCL011C, strain gbp2, stronger effect = lower value 1.03 | locus YCL016C, strain dcc1, stronger effect = lower value 0.997 | locus YCL029C, strain bik1, stronger effect = lower value 0.984 | locus YCL069W, strain vba3, stronger effect = lower value 1.03 | locus YCR088W, strain abp1, stronger effect = lower value 1.02 | locus YDL005C, strain med2, stronger effect = lower value 1.03 | locus YDL035C, strain GPR1, stronger effect = lower value 0.982 | locus YDL040C, strain nat1, stronger effect = lower value 1.03 | locus YDL074C, strain BRE1, stronger effect = lower value 1.02 | locus YDL101C, strain DUN1, stronger effect = lower value 0.999 | locus YDL134C, strain PPH21, stronger effect = lower value 1.03 | locus YDL185W, strain tfp1, stronger effect = lower value 0.978 | locus YDL192W, strain arf1, stronger effect = lower value 0.986 | locus YDR001C, strain nth1, stronger effect = lower value 1.03 | locus YDR069C, strain doa4, stronger effect = lower value 1.03 | locus YDR101C, strain arx1, stronger effect = lower value 0.967 | locus YDR137W, strain rgp1, stronger effect = lower value 1.03 | locus YDR150W, strain NUM1, stronger effect = lower value 0.996 | locus YDR159W, strain sac3, stronger effect = lower value 1.04 | locus YDR162C, strain NBP2, stronger effect = lower value 0.976 | locus YDR195W, strain ref2 1 | locus YDR297W, strain sur2, stronger effect = lower value 1.02 | locus YDR318W, strain mcm21, stronger effect = lower value 0.984 | locus YDR334W, strain swr1, stronger effect = lower value 1.02 | locus YDR335W, strain msn5, stronger effect = lower value 1.02 | locus YDR388W, stronger effect = lower value 0.998 | locus YDR392W, strain spt3, stronger effect = lower value 0.885 | locus YDR502C, strain sam2, stronger effect = lower value 1.03 | locus YEL003W, strain gim4, stronger effect = lower value 1.02 | locus YEL037C, strain rad23, stronger effect = lower value 1.02 | locus YEL061C, strain CIN8 (second series), stronger effect = lower value 1.02 | locus YEL061C, strain CIN8, stronger effect = lower value 1 | locus YER015W, strain faa2, stronger effect = lower value 1.02 | locus YER016W, strain bim1, stronger effect = lower value 1.03 | locus YER110C, stronger effect = lower value 0.98 | locus YER111C, strain swi4, stronger effect = lower value 1 | locus YER155C, strain BEM2 (second series), stronger effect = lower value 1 | locus YER155C, strain BEM2, stronger effect = lower value 0.991 | locus YER167W, strain BCK2, stronger effect = lower value 0.989 | locus YFR010W, strain ubp6, stronger effect = lower value 1.03 | locus YGL078C, strain dbp3, stronger effect = lower value 1.02 | locus YGL086W, strain mad1, stronger effect = lower value 1.01 | locus YGL167C, strain pmr1, stronger effect = lower value 1.03 | locus YGL173C, strain kem1, stronger effect = lower value 1.05 | locus YGL227W, strain vid30, stronger effect = lower value 1.02 | locus YGL240W, strain doc1, stronger effect = lower value 1.02 | locus YGL248W, strain PDE1, stronger effect = lower value 1.01 | locus YGL253W, strain hxk2, stronger effect = lower value 1.05 | locus YGR135W, strain pre9, stronger effect = lower value 1.07 | locus YGR252W, strain gcn5, stronger effect = lower value 1.05 | locus YHR013C, strain ard1, stronger effect = lower value 1.02 | locus YHR027C, strain rpn1, stronger effect = lower value 1.03 | locus YHR030C, strain SLT2, stronger effect = lower value 0.996 and 1 | locus YHR079C, strain IRE1 (second series), stronger effect = lower value 0.998 | locus YHR079C, strain IRE1, stronger effect = lower value 0.998 | locus YHR094C, strain hxt1, stronger effect = lower value 0.991 | locus YHR129C, strain ARP1, stronger effect = lower value 0.998 | locus YHR142W, strain chs7, stronger effect = lower value 1.04 | locus YHR200W, strain rpn10, stronger effect = lower value 1.01 | locus YIL066C, strain RNR3, stronger effect = lower value 0.98 | locus YIL073C, strain SPO22, stronger effect = lower value 1.07 | locus YIL125W, strain kgd1, stronger effect = lower value 1 | locus YIR030C, strain dcg1, stronger effect = lower value 0.994 | locus YJL092W, strain hpr5, stronger effect = lower value 1.02 | locus YJL095W, strain BCK1 (second series), stronger effect = lower value 1.02 | locus YJL095W, strain BCK1, stronger effect = lower value 1.06 and 1.01 | locus YJL115W, strain asf1, stronger effect = lower value 1.02 | locus YJL129C, strain trk1, stronger effect = lower value 1.04 | locus YJL134W, strain LCB3, stronger effect = lower value 0.99 | locus YJL154C, strain vps35, stronger effect = lower value 1.03 | locus YJL164C, strain tpk1, stronger effect = lower value 1.01 | locus YJL166W, strain qcr8, stronger effect = lower value 1.03 | locus YJL168C, strain set2, stronger effect = lower value 1.01 | locus YJL187C, strain SWE1 (second series), stronger effect = lower value 1.01 | locus YJL187C, strain SWE1, stronger effect = lower value 1.03 | locus YJR043C, strain POL32, stronger effect = lower value 0.96 | locus YJR066W, strain TOR1, stronger effect = lower value 0.962 | locus YKL009W, strain mrt4, stronger effect = lower value 1.03 | locus YKL068W, stronger effect = lower value 1 | locus YKL085W, strain MDH1 (second series), stronger effect = lower value 0.99 | locus YKL085W, strain MDH1, stronger effect = lower value 0.99 | locus YKL160W, strain elf1, stronger effect = lower value 0.998 | locus YKR001C, strain vps1, stronger effect = lower value 1.01 | locus YKR026C, strain gcn3, stronger effect = lower value 1.02 | locus YKR091W, strain srl3, stronger effect = lower value 1.03 | locus YLL001W, strain dnm1, stronger effect = lower value 0.986 | locus YLL026W, stronger effect = lower value 1.02 | locus YLL041C, strain sdh2, stronger effect = lower value 1.02 | locus YLR027C, strain aat2, stronger effect = lower value 1.03 | locus YLR039C, strain RIC1, stronger effect = lower value 0.989 | locus YLR058C, strain SHM2, stronger effect = lower value 0.98 | locus YLR102C, strain apc9, stronger effect = lower value 0.995 | locus YLR113W, strain HOG1, stronger effect = lower value 0.998 | locus YLR221C, strain rsa3, stronger effect = lower value 1.04 | locus YLR258W, strain gsy2, stronger effect = lower value 1.02 | locus YLR262C, strain YPT6 (second series), stronger effect = lower value 1.03 | locus YLR268W, strain sec22, stronger effect = lower value 0.97 | locus YLR320W, strain mms22, stronger effect = lower value 1.05 | locus YLR342W, strain FKS1, stronger effect = lower value 1.03 | locus YLR357W, strain rsc2, stronger effect = lower value 0.994 | locus YLR370C, strain arc18, stronger effect = lower value 1.02 | locus YLR371W, strain rom2, stronger effect = lower value 0.992 | locus YLR384C, strain iki3, stronger effect = lower value 1.04 | locus YLR418C, strain cdc73, stronger effect = lower value 1.09 | locus YML016C, strain PPZ1, stronger effect = lower value 0.984 | locus YML032C, strain rad52, stronger effect = lower value 0.984 | locus YML120C, strain ndi1, stronger effect = lower value 1.01 | locus YML124C, strain tub3, stronger effect = lower value 0.984 | locus YMR058W, strain fet3, stronger effect = lower value 1.03 | locus YMR078C, strain ctf18, stronger effect = lower value 0.999 | locus YMR125W, strain sto1, stronger effect = lower value 1.01 | locus YMR129W, stronger effect = lower value 1.02 | locus YMR205C, strain PFK2, stronger effect = lower value 1.02 | locus YMR223W, strain ubp8, stronger effect = lower value 1.01 | locus YMR231W, strain pep5, stronger effect = lower value 1.01 | locus YMR263W, strain SAP30, stronger effect = lower value 0.994 | locus YMR307W, strain GAS1, stronger effect = lower value 0.969 | locus YNL067W, strain RPL9B, stronger effect = lower value 1 | locus YNL071W, strain lat1, stronger effect = lower value 1.02 | locus YNL128W, strain TEP1, stronger effect = lower value 0.976 | locus YNL153C, strain GIM3, stronger effect = lower value 1.02 | locus YNL183C, strain NPR1, stronger effect = lower value 0.958 | locus YNL209W, strain ssb2, stronger effect = lower value 1.03 | locus YNL233W, strain BNI4, stronger effect = lower value 1.04 | locus YNL248C, strain rpa49, stronger effect = lower value 1.05 | locus YNL250W, strain rad50, stronger effect = lower value 0.998 | locus YNL271C, strain bni1, stronger effect = lower value 0.982 | locus YNL298W, strain CLA4, stronger effect = lower value 0.987 | locus YNL307C, strain MCK1, stronger effect = lower value 1.01 | locus YNL322C, strain KRE1 (second series), stronger effect = lower value 1 | locus YNR049C, strain mso1, stronger effect = lower value 1.02 | locus YNR052C, strain pop2, stronger effect = lower value 1.03 | locus YOL006C, strain TOP1, stronger effect = lower value 0.967 | locus YOL012C, strain htz1 1.07 | locus YOL147C, strain pex11, stronger effect = lower value 0.99 | locus YOR001W, strain rrp6, stronger effect = lower value 1.04 | locus YOR061W, strain CKA2, stronger effect = lower value 0.962 | locus YOR069W, strain VPS5, stronger effect = lower value 0.996 | locus YOR070C, strain gyp1, stronger effect = lower value 1.01 | locus YOR080W, strain dia2, stronger effect = lower value 1 | locus YOR083W, strain WHI5, stronger effect = lower value 0.997 | locus YOR106W, strain vam3, stronger effect = lower value 0.982 | locus YOR136W, strain idh2, stronger effect = lower value 0.989 | locus YOR144C, strain elg1, stronger effect = lower value 0.991 | locus YOR184W, strain ser1, stronger effect = lower value 0.954 | locus YOR231W, strain MKK1, stronger effect = lower value 0.98 | locus YOR265W, strain rbl2, stronger effect = lower value 1.02 | locus YOR270C, strain vph1, stronger effect = lower value 1.11 | locus YOR290C, strain snf2, stronger effect = lower value 0.985 | locus YOR316C, strain cot1, stronger effect = lower value 0.984 | locus YPL051W, strain arl3, stronger effect = lower value 0.992 | locus YPL078C, strain atp4, stronger effect = lower value 0.995 | locus YPL106C, strain sse1, stronger effect = lower value 0.993 | locus YPL240C, strain hsp82, stronger effect = lower value 1.01 | locus YPL241C, strain CIN2, stronger effect = lower value 0.997 | locus YPL256C, strain CLN2, stronger effect = lower value 0.992 | locus YPR119W, strain clb2, stronger effect = lower value 1.01 | locus YPR141C, strain kar3, stronger effect = lower value 0.981 | locus YPR163C, strain tif3, stronger effect = lower value 0.989 | locus YPR167C, strain met16, stronger effect = lower value 1.01 | strain wtn01, stronger effect = lower value 0.974

From PubChem BioAssay AID1159580 (chemical genetic matrix, 2015)
